From the supplement of paper PMC8183993 come the findings set out here.

Structures can show the parent of a compound that is named as a salt. ± gives the standard deviation of the averaged measurements. The full ranking holds about 3,100 compounds; the median of “mean cytoplasmic OPP incorporation (global translation) relative to DMSO” is about 100, and the lowest 2% start at about 56. The sample holds the lowest values, similar compounds and a random draw of the others, so the mix is not that of the screen.

In the test the test system is U2OS. The test can be described thus: mean cytoplasmic OPP incorporation (global translation) relative to DMSO (% of DMSO); higher = more protein synthesis. Particulars: 10 µM; 24 h. The procedure: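 Primary image-based screen in U2OS cells: compounds at 10 uM for 24 h, then a 1 h o-propargyl-puromycin (OPP) pulse, click labelling, and high-throughput microscopy. Mean cytoplasmic OPP intensity and nuclei count were normalised to DMSO wells within each plate (DMSO = 100) and averaged over triplicate plates.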
Take `C[C@]12CC[C@H](O)C[C@H]1CC[C@@H]1[C@@H]2C[C@@H](O)[C@]2(C)[C@@H](C3=CC(=O)OC3)CC[C@]12O` [Digoxigenin]: the “mean cytoplasmic OPP incorporation” value was determined as 32.
As to `C[C@]12CC[C@@H](O)C[C@@H]1CC[C@@H]1[C@@H]2CC[C@]2(C)C(=O)CC[C@@H]12` [Androsterone], the “mean cytoplasmic OPP incorporation” value turned out to be 97.1.
In the case of `C[C@]12CC[C@H](O)C[C@@H]1CC[C@@H]1[C@@H]2CC[C@]2(C)C(=O)CC[C@@H]12`, the “mean cytoplasmic OPP incorporation” value came out at 95.2.
Then `CC(=O)[C@H]1CC[C@H]2[C@@H]3CC[C@H]4C[C@H](O)CC[C@]4(C)[C@H]3C(=O)C[C@]12C` [Alfaxalone], with 102; and `C[C@]12CC[C@H](O)C[C@H]1CC[C@@H]1[C@@H]2CC[C@]2(C)[C@@H](C3=CC(=O)OC3)CC[C@]12O` [Digitoxigenin], with 26.3.
`CC(=O)O[C@H]1C[C@H](O[C@H]2[C@@H](O)C[C@H](O[C@H]3[C@@H](O)C[C@H](O[C@H]4CC[C@@]5(C)[C@H](CC[C@@H]6[C@@H]5C[C@@H](O)[C@]5(C)[C@@H](C7=CC(=O)OC7)CC[C@]65O)C4)O[C@@H]3C)O[C@@H]2C)O[C@H](C)[C@H]1O[C@@H]1O[C@H](CO)[C@@H](O)[C@H](O)[C@H]1O` [Lanatoside C]: the “mean cytoplasmic OPP incorporation” value worked out at 27.8.
Regarding `C[C@]12CC[C@H](O)C[C@@H]1CC[C@@H]1[C@@H]2CC[C@]2(C)C(=O)CC[C@@H]12` [Epiandrosterone], the “mean cytoplasmic OPP incorporation” value amounted to 90.1.
With `C[C@]12CC[C@@H](O)C[C@H]1CC[C@@H]1[C@@H]2CC[C@]2(C)C(=O)CC[C@@H]12` [3-alpha-Hydroxy-5-beta-androstan-17-one], the “mean cytoplasmic OPP incorporation” value is 89.8.
Then `CN(C)CCN(C)CCc1ccc(Cl)c(Cl)c1` [BD 1047 dihydrobromide], with 105.
`CN(C(=O)Cc1ccc(Cl)c(Cl)c1)[C@H](CN1CCCC1)c1ccccc1` [ICI-199,441 hydrochloride]: the “mean cytoplasmic OPP incorporation” value is 111.
Regarding `CCCN(CCC)[C@@H]1CCc2c(OC)cccc2[C@@H]1C` [(+)-UH 232 maleate], the “mean cytoplasmic OPP incorporation” value came to 102.
Then `NC(C(=O)O)c1nn[nH]n1` (racemic) [(RS)-(Tetrazol-5-yl)glycine], with 102; and `CC1(C)[C@@H](O)C[C@H]2[C@](C)(O)[C@@H]3CC[C@@H]4[C@@H](O)[C@@]3(C[C@@H](O)[C@@]21O)C[C@@]4(C)O` [Grayanotoxin III], with 102.
Then `Clc1ccc(C2=CCCC3CCC2N3)cn1` (stereo unspecified) [UB 165 fumarate], with 97.7.
Then `CCC(Oc1ccc(Cl)cc1)C(=O)OC1C[C@H]2CC[C@@H](C1)N2C` (stereo partly specified) [SM-21 maleate], with 106.
As to `N=C(NCc1ccc(Cl)cc1)SCCCc1c[nH]cn1` [Clobenpropit dihydrobromide], the “mean cytoplasmic OPP incorporation” value was found to be 95.4.
Then `CC(N)Cc1cnc[nH]1` (stereo unspecified), with 101; and `C=CCN1CC[C@]2(C)c3cc(O)ccc3C[C@H]1C2C` (single isomer, unassigned; (+)), with 105.
Regarding `COc1ccc(C(=O)O[C@H]2CC[C@@]3(C)[C@@H]4CC[C@H]5[C@]6(O)C[C@H](O)[C@@]7(O)[C@@H](CN8C[C@@H](C)CC[C@H]8[C@@]7(C)O)[C@]6(O)C[C@@]53O[C@]24O)cc1OC` [Veratridine], the “mean cytoplasmic OPP incorporation” value is 108.
Turning to `COc1ccc2[nH]cc(C3=CCNCC3)c2c1`, the “mean cytoplasmic OPP incorporation” value turned out to be 101.
Regarding `CC(C)(Cc1c[nH]c2ccc(Cl)cc12)NCCOc1ccccc1OCC1CC1`, the “mean cytoplasmic OPP incorporation” value amounted to 55.1.
`Cn1cc(C(=O)C(=O)N[C@H]2CN3CCC2CC3)c2ccccc21`: the “mean cytoplasmic OPP incorporation” value was found to be 99.4.
As to `OC(Cc1ccncc1)C(Cl)(Cl)Cl` (stereo unspecified), the “mean cytoplasmic OPP incorporation” value stood at 104.
For the compound `C=C(C)CN1CC[C@@]23c4c5ccc(O)c4O[C@H]2c2[nH]c4ccccc4c2C[C@]3(O)C1C5` [SDM25N hydrochloride], the “mean cytoplasmic OPP incorporation” value was found to be 95.8.
Then `O=Cc1cn(Cc2ccc(Cl)cc2)c2ccccc12` [Oncrasin 1], with 83.4.
Regarding `CN1C(=O)[C@]23CC4=CC=C[C@H](O)[C@H]4N2C(=O)[C@@]1(CO)SS3` [Gliotoxin], the “mean cytoplasmic OPP incorporation” value worked out at 33.6.
Then `CCC[C@@H]1CC2=CC(=O)CC[C@]2(C)[C@H]2CC[C@@]3(C)[C@@H](CC[C@@]3(O)CCC(=O)O)[C@H]12`, with 96.1; and `Oc1ccc2c3c1O[C@H]1c4c(c5ccccc5n4Cc4ccccc4)C[C@@]4(O)C(C2)N(CC2CC2)CC[C@]314` [N-Benzylnaltrindole hydrochloride], with 111; and `Cc1nc(N)sc1CCN` [Amthamine dihydrobromide], with 107.
Then `C[C@@H]1O[C@@H](O[C@H]2C[C@@H](O)[C@]3(CO)[C@H]4[C@H](O)C[C@]5(C)[C@@H](C6=CC(=O)OC6)CC[C@]5(O)[C@@H]4CC[C@]3(O)C2)[C@H](O)[C@H](O)[C@H]1O` [Ouabain], with 47 ± 1.8; and `Cc1ncc(CN2CC=C(c3ccccc3)CC2)c(N)n1`, with 101.
Then `CC(CN)CC(=O)O` (stereo unspecified) [3-Methyl-GABA], with 102; and `CC1(C)[C@H](C(=O)O[C@H](C#N)c2cccc(Oc3ccccc3)c2)[C@@H]1C=C(Br)Br` [Deltamethrin], with 101; and `O=C1NC(=O)c2c1c1c3ccccc3n3c1c1c2c2ccccc2n1[C@H]1CC[C@@H]3O1`, with 91.2.
In the case of `O=C(O)C1=CCCN(CCOC(c2ccc(C(F)(F)F)cc2)c2ccc(C(F)(F)F)cc2)C1` [CI 966 hydrochloride], the “mean cytoplasmic OPP incorporation” value was determined as 97.6.
Then `COc1cc(N)c(Cl)cc1C(=O)NC1CN2CCC1CC2` (stereo unspecified) [Zacopride hydrochloride], with 104; and `C[CH2][Hg][S]c1ccccc1C(=O)[O-].[Na+]` [Thimerosal], with 15.5.
Take `O=C(O)/C=C/CO` [trans-4-Hydroxycrotonic acid]: the “mean cytoplasmic OPP incorporation” value was found to be 105.
Then `C[C@@H]1C[C@@H]([C@H](O)CC2CC(=O)NC(=O)C2)C(=O)[C@@H](C)C1` [Cycloheximide], with 52.1 ± 35; and `CC[N+](CC)(CCCNC1=CC(=O)C(NCCC[N+](CC)(CC)Cc2ccccc2)=CC1=O)Cc1ccccc1` [Benzoquinonium dibromide], with 101; and `O=C1CSC(c2ccccc2Cl)c2cc(Cl)ccc2N1` (stereo unspecified), with 101.
As to `CCOC(=O)c1ncn2c1CN(C)C(=O)c1cc(N=[N+]=[N-])ccc1-2`, the “mean cytoplasmic OPP incorporation” value was 91.9.
Turning to `Cn1c2c(c3ccccc31)CCNCC2`, the “mean cytoplasmic OPP incorporation” value is 97.4.
Then `Fc1ccc(C(OCCN2CCN(C/C=C/c3ccccc3)CC2)c2ccc(F)cc2)cc1`, with 102; and `CCCOc1ccc2[nH]cc(C3=CCNCC3)c2n1`, with 103.
Then `C[C@@H]1CC[C@@]2(OC1)O[C@H]1C[C@H]3[C@@H]4CC=C5C[C@@H](O[C@@H]6O[C@H](CO)[C@@H](O[C@@H]7O[C@@H](C)[C@H](O)[C@@H](O)[C@H]7O)[C@H](O)[C@H]6O[C@@H]6O[C@@H](C)[C@H](O)[C@@H](O)[C@H]6O)CC[C@]5(C)[C@H]4CC[C@]3(C)[C@H]1[C@@H]2C` [Dioscin (Collettiside III)], with 50.2.
Then `CC(=O)O[C@H]1CC[C@@]2(C)C(=CC[C@@H]3[C@@H]2CC[C@]2(C)C(=O)CC[C@@H]32)C1` [Dehydroisoandosterone 3-acetate], with 83.5; and `C=CCN1C[C@H](C)N([C@H](c2ccc(C(=O)N(CC)CC)cc2)c2cccc(O)c2)C[C@H]1C`, with 111; and `O=C1CC[C@@]2(O)[C@H]3Cc4ccc(O)c5c4[C@@]2(CCN3CC2CC2)[C@H]1O5` [Naltrexone hydrochloride dihydrate], with 108.
Turning to `O=C1/C(=C/c2ccccc2)C[C@@]2(O)[C@H]3Cc4ccc(O)c5c4[C@@]2(CCN3CC2CC2)[C@H]1O5` [BNTX maleate], the “mean cytoplasmic OPP incorporation” value came to 34.8.
Regarding `Oc1ccc2c3c1O[C@H]1c4[nH]c5c(c4C[C@@]4(O)[C@@H](C2)N(CC2CC2)CC[C@]314)C[C@@]1(O)[C@H]2Cc3ccc(O)c4c3[C@@]1(CCN2CC1CC1)[C@H]5O4` [nor-Binaltorphimine dihydrochloride], the “mean cytoplasmic OPP incorporation” value came out at 102.
In the case of `NCC(CS(=O)(=O)O)c1ccc(Cl)cc1` (stereo unspecified) [Saclofen], the “mean cytoplasmic OPP incorporation” value is 104.
As to `C[C@@H]1O[C@@H](O[C@@H]2C=C3CC[C@@H]4[C@H](CC[C@]5(C)[C@@H](c6ccc(=O)oc6)CC[C@]45O)[C@@]3(C)CC2)[C@H](O)[C@H](O)[C@H]1O` [Proscillaridin A], the “mean cytoplasmic OPP incorporation” value is 17.5.
Take `Cc1ccc2cc3c(ccc4ccccc43)c3c2c1CC3` [3-Methylcholanthrene]: the “mean cytoplasmic OPP incorporation” value turned out to be 114.
Turning to `O=C(O)CCC(CP(=O)(O)O)C(=O)O` (stereo unspecified) [PMPA (NAALADase inhibitor)], the “mean cytoplasmic OPP incorporation” value is 105.
Then `CCOc1cncc(/C=C/CCNC)c1` [TC 2559 difumarate], with 97.5.
